Glioma ERSR ind: qHTS for Inducers of the Endoplasmic Reticulum Stress Response (ERSR) in Human Glioma: qHTS; U87-MG GRP78 promoter luciferase reporter, 16 h; Potency, µM, without a hit: top-dose activation, most hits filed as activators; actives 0.02% (n = 420,000); further: series mostly up to about 76 µM; % of control where 0% means no effect; nearly all actives have a fitted effect of over 35% in size
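ERSR induction read as luciferase luminescence (Bright-Glo, 10 min at room temperature) in stably transfected human U87-MG glioma cells exposed to compounds for 16 h, using GRP78 as sensor.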
VDR inhibitor: Inhibitors of the vitamin D receptor (VDR): qHTS. Vitamin D3 receptor (Homo sapiens), P11473. VDR-SRC2-3 peptide fluorescence polarization, 2 h. Potency, µM, inactives show max response, negative = inhibition, hits mostly inhibitors. actives 0.93% (n = 400,000). AID 504847, 2011; further: on the % scale 0 is the no-effect control and ±100 the full control effect
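Fluorescence polarization assay measuring small-molecule disruption of VDR binding to the coregulator peptide SRC2-3. Compounds were pin-transferred (23 nl) into the reagent mix and incubated 2 h at room temperature before reading.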
ALOX12 inh: Primary qHTS assay for inhibitors of human arachidonate 12S-lipoxygenase (ALOX12): Round 2; Polyunsaturated fatty acid lipoxygenase ALOX12 (Homo sapiens), P18054; purified 12hLO, xylenol orange hydroperoxide absorbance; Potency, µM (highest dose often 108 µM), for inactives: top-dose activity change, negative = inhibition, actives largely listed as inhibitors; actives 1.1% (n = 580,000); further: on the % scale 0 is the no-effect control and ±100 the full control effect
Target sequence (P18054 whole entry, looked up): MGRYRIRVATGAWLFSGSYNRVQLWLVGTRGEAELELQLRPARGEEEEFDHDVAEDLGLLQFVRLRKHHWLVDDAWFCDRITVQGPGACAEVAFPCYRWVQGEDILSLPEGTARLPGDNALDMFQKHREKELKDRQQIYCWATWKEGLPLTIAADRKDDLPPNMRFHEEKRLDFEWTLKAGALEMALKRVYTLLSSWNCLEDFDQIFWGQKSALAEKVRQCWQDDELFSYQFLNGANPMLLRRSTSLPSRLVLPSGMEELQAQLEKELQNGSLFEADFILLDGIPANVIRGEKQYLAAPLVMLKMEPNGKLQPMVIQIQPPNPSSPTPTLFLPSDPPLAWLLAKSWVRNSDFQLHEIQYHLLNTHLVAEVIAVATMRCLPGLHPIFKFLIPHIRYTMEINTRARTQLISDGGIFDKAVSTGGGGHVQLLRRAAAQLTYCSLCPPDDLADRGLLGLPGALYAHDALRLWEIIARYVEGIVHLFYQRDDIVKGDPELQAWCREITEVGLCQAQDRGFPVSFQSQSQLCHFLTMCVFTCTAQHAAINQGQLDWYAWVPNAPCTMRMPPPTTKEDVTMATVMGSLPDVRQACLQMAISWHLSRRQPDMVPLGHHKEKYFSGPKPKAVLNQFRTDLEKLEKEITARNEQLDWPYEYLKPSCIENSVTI
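Hydroperoxide product was detected by ferrous iron/xylenol orange as the 573 to 405 nm absorbance ratio. Arachidonic acid at 40 uM (final) was turned over for 30 min at room temperature by 150 nM human 12hLO, pH 7.0 Hepes buffer, after 15 min compound preincubation.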
G9a block: qHTS Assay for Inhibitors of Histone Lysine Methyltransferase G9a; Potency, µM (highest dose often 102 µM), inactives show top-dose activity, negative = inhibition, usual class: inhibitors; Histone-lysine N-methyltransferase EHMT2 (Homo sapiens), Q96KQ7; G9a H3K9 monomethylation, AlphaScreen, 2 h; actives 8.8% (n = 350,000); further: on the % scale 0 is the no-effect control and ±100 the full control effect; nearly all actives have a fitted effect of over 75% in size
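G9a (20 nM) was preincubated 15 min with compound, then reacted 2 h at room temperature with 500 nM biotin-H3K9 peptide and 20 µM SAM. Monomethyl-H3K9 detected by AlphaScreen using anti-H3K9me1 antibody.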
Sfp inh: qHTS Assay for Inhibitors of Bacillus subtilis Sfp phosphopantetheinyl transferase (PPTase) | Potency, µM, without a hit: largest response in the series, negative = inhibition, actives largely listed as inhibitors | actives 3.5% (n = 310,000) | Biochemical Sfp PPTase activity, qHTS | AID 1490, 2009 | 4'-phosphopantetheinyl transferase ffp (Bacillus subtilis), Q9F4F7;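 further: the enzyme is Sfp with the accession as filed and its product quenches rhodamine fluorescence; 0% = enzyme reaction without inhibitor and -100% = no enzyme wells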
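Sfp 15 nM + cpd, 15 min RT; start w/ rhodamine-CoA 5 uM, BHQ-2-YbbR 12.5 uM (final); 50 mM Hepes pH 7.6, 10 mM MgCl2, 0.01% NP-40, 0.01% BSA; read 525/598 nm at 0 and 30 min.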
Starred values were filed as active, the others as inactive; ? = inconclusive; / = no result given; [ ] = another dose, or the depositor's remark. This is one part of a sample in which hits are shown more often than they occur. The call rests on the fitted dose curve; in most records, active means well fitted curve in the direction sought with a large enough effect; inconclusive means small, poorly fitted or top-dose-only effect, or another doubt; inactive means no such curve, though single readings can be large; an effect the other way counts as inactive or inconclusive. Potency means the concentration at half of the fitted maximal effect.

SMILES	Glioma ERSR ind	VDR inhibitor	ALOX12 inh	G9a block	Sfp inh
Cc1ccc(-n2c(Cc3cccn3C)nnc2SCC(=O)Nc2ccc3c(c2)OCO3)cc1	-2%	-17%	7%	?	-2%
O=C(CCN1C(=O)S/C(=C\c2ccc(F)cc2)C1=O)Nc1ccc(C(=O)O)c(O)c1	-2%	?	?	?	-2%
C[C@@H]1CC2C3CCC4=CC(=O)C=CC4(C)[C@@]3(F)[C@@H](O)CC2(C)[C@@]1(O)C(=O)CO (stereo partly drawn)	-1%	-1%	/	2.5µM*	1%
Cc1ccc(C(=O)Oc2c(S(=O)(=O)c3ccccc3)c(C)nn2-c2ccccc2)cc1	-3%	-1%	0%	?	/
CC(/C=C/C=C(\C)C(=O)O[C@@H]1O[C@H](CO[C@@H]2O[C@H](CO)[C@@H](O)[C@H](O)[C@H]2O)[C@@H](O)[C@H](O)[C@H]1O)=C\C=C\C=C(C)\C=C\C=C(/C)C(=O)O[C@@H]1O[C@H](CO[C@@H]2O[C@H](CO)[C@@H](O)[C@H](O)[C@H]2O)[C@@H](O)[C@H](O)[C@H]1O	-4%	12%	?	18µM*	4%
O=[N+]([O-])c1ccc(CN2CCC(Cc3ccccc3)CC2)cc1	4%	-15%	?	?	-20%
CCN1CCN(c2ccc(N=Cc3ccccc3O)cc2)CC1	2%	-10%	-22%	50µM*	18%
O=C(/C=C/c1ccc(-c2ccc(Cl)cc2Cl)o1)c1ccc(Br)cc1	/	/	8.9µM*	/	/
C[n+]1nc(Nc2cccc3ccccc23)sc1-c1ccc(C(=O)O)cc1	/	/	/	2%[12.7 µM]	-16%
CCN(CC(=O)NCc1ccc(F)cc1)C(=O)c1ccc(Cl)cc1	-5%	-3%	32%	14%	11%
Oc1ccccc1-c1cc(-c2cccnc2)c2cncn2c1	/	/	7%[176 µM]	/	/
O=[N+]([O-])c1cccc2ccc(/C=C/c3ccc(OC(F)F)cc3)nc12	/	/	-3%	/	/
COc1ccc(NC(=O)NCc2nc(-c3ccc(OC)cc3)oc2C)cc1	/	/	-23%	/	/
COc1cccc(C2/C(=C(/O)c3ccc4c(c3)OCO4)C(=O)C(=O)N2CCN2CCOCC2)c1 (stereo not drawn)	5%	5%	-8%	19%[12.7 µM]	11%
COCCn1nnnc1C(c1ccc2ncccc2c1)N1CCN(c2ccccc2F)CC1 (stereo not drawn)	-2%	4%	?	8.9µM*	-1%
Clc1ccc(SCCOCCN2CCCCCC2)cc1	-3%	-4%	0.56µM*	14%[0.501 µM]	-18%
CN(C)C(CNC(=O)c1ccc(C2SCCS2)cc1)c1ccccc1 (stereo not drawn)	15%	19%	2%	50µM*	4%
CCCn1c(C(C)NS(=O)(=O)c2ccccc2)n[nH]c1=S (stereo not drawn)	-6%	6%	-18%	20µM*	4%
COCC1CN(C2CCC2)CC12CCN(Cc1cccc(OC)c1OC)CC2 (stereo not drawn)	/	/	48%	/	/
COc1ccc(/C=C/C(=O)Oc2ccc3oc4ccccc4c3c2)cc1OC	/	/	4%	/	/
FC(F)n1c(CSc2nnc3c(Cl)cc(C(F)(F)F)cn23)nc2ccccc21	/	/	16%	/	/
CN(C)CC/C=C1/c2ccccc2Sc2c(O)cc(Cl)cc21	-2%	-23%	25%	25µM*	?
COc1ccc(C2C(C#N)=C(N)OC3=C2C(=O)CC(C)(C)C3)c2ccccc12 (stereo not drawn)	/	/	7.9µM*	/	/
Cc1oc(-c2ccccc2)nc1CC(=O)Nc1ccccc1Cl	/	/	-4%	/	/
CCc1ccc(/C=C/C(=O)c2c(C)cc(C)[nH]c2=O)cc1	-15%	-19%	-7%	56µM*	8%
SMILES	Glioma ERSR ind	VDR inhibitor	ALOX12 inh	G9a block	Sfp inh
COCCn1c(SCc2cccnc2)nnc1-c1ccco1	-3%	0%	65%	?	20µM*
O=C(NC(=S)NC1CCCc2ccccc21)c1ccc(F)cc1 (stereo not drawn)	-2%	?	18µM*	-22%	-5%
CN(C)c1ccc(/C=N/NC(=O)c2ccccc2Cl)cc1	0%	-13%	-8%	40µM*	8%
Cc1ccc(-c2nc(N)sc2C)cc1	9%	-29%	2%	50µM*	7%
COc1ccc(NC(=O)CN2CCCCC2)cc1	1%	0%	-12%	?	-28%
COc1ccc(C)cc1CC(=O)OCc1ccc(C#N)cc1	/	/	-41%	/	/
O=C(NC1CCCCC1)[C@@H]1C[C@@H](O)CN1C1CCN(C(=O)c2n[nH]c3ccccc23)CC1	/	/	30%	/	/
COc1cc(CN(CC2CCCO2)C(=O)COc2ccc(Cl)cc2C)cc(OC)c1OC (stereo not drawn)	/	/	13%	/	/
O=C(Nc1cccc(S(=O)(=O)N2CCCCC2)c1)c1ccc(OCC2CCCO2)cc1 (stereo not drawn)	-2%	0%	-18%	56µM*	17%
Cc1ccc2oc(C(=O)N(C)Cc3ccc(C)o3)c(C)c2c1	9%	?	?	8.9µM*	10µM*
CCOC(=O)c1c(NC(=S)Nc2ccc(OCC)cc2)sc2c1CCN(C)C2	3%	-13%	?	50µM*	16µM*
Cc1nc(-c2ccc(S(=O)(=O)Nc3ccccc3)cc2)co1	/	/	-6%	/	/
CCN(Cc1ccncc1)Cc1c(O)ccc2cc(Br)ccc12	0%	-16%	?	2µM*	45µM*
Fc1ccc(-c2nc3ccccc3o2)cc1	/	/	-9%	/	/
O=C(C1=Cc2cc(Cl)ccc2OC1)N1CCN(S(=O)(=O)c2cc(F)ccc2F)CC1	/	/	40µM*	/	/
Cn1c(SCC(=O)N2CCN(Cc3ccccc3)CC2)nnc1-c1ccncc1	-3%	14%	10%	11µM*	16%
O=C(Nc1ccccc1C(=O)NCc1ccco1)NC1CCCCC1	-4%	-8%	46%	3%	1%
C/C(CC(=O)Nc1ccccn1)=N\NC(=O)C(=O)Nc1cccc(Cl)c1C	12%	8%	26%	3%	18%
O=C(NC1CCCCC1)NC1CC2CCC(C1)N2C(=S)NCc1ccco1 (stereo not drawn)	1%	13%	4%	-26%[59 µM]	45µM*
O=C(Cn1ccn2nc(-c3ccc(F)cc3)c(CO)c2c1=O)Nc1ccc(Cl)cc1F	/	/	8%	/	/
COc1cc(C2CC(=O)Nc3c(-c4ccccc4)nsc32)c(OC)c2c1OCO2 (stereo not drawn)	/	/	6%	/	/
CN(CC(=O)Nc1ccc(Cl)cc1C(F)(F)F)C1CCCc2ccccc21 (stereo not drawn)	/	/	24%	/	/
COC(=O)C1CCN(C2=C(NS(=O)(=O)c3ccc(Cl)cc3)C(=O)c3ccccc3C2=O)CC1	-4%	-20%	-26%	-175%[59 µM]	-15%
Cc1ccc(-n2ccn3c(CCC(=O)Nc4ccc(F)c(Cl)c4)nnc3c2=O)cc1C	/	/	-51%	/	/

Screening data deposited in PubChem BioAssay by National Center for Advancing Translational Sciences (NCATS).
